# According to PubChem BioAssay (EPA / NIEHS):
# Values joined by “and” are separate entries in the source; they are usually repeats but may differ in a detail not shown here. Equal entries are not always repeated. Records with an inconclusive call do not appear. Where a structure was tested more than once in an assay, its records may differ in their call. Active and inactive are the calls of the source. How the source made its calls: active means hit-call score of the fitted dose curve at least 0.9, where 1 is the maximum; inconclusive means response in the unintended direction; inactive means score below 0.9.
# Key:
# [1] = test system: zebrafish Estrogen Receptor (ESR2B), gene 317733; assay: ATG_zfER2b_XSP1: Attagene TRANS-FACTORIAL Multi-Species (XSP1) HepG2 Assay for zebrafish Estrogen Receptor (ESR2B) (AID 2283773)
# Summary of the method: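 Gain-of-signal endpoint relative to DMSO: reporter transcript levels quantified by RT-PCR and capillary electrophoresis after 24 h compound exposure of HepG2 cells expressing a zebrafish ER2b-Gal4 chimera.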
# [2] = test system: frog Estrogen Receptor (ESR2), gene 100174814; assay: ATG_frER2_XSP1: Attagene TRANS-FACTORIAL Multi-Species (XSP1) HepG2 Assay for frog Estrogen Receptor (ESR2) (AID 2283774)
# Summary of the method: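 Transactivation of an exogenous receptor-Gal4 fusion is tracked in transfected HepG2 cells via induced reporter transcript levels. After 24 h treatment, RT-PCR with capillary electrophoresis quantifies signal gain over DMSO.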
# [3] = ACEA_AR_agonist_AUC_viability: ACEA Biosciences xCELLigence Real-Time Cell Analysis on Androgen Receptor Agonism for Viability (AID 2283775);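 on AC50: viability read 80 hours after compound addition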
# Summary of the method: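 Read-out is area under the impedance curve at 80 h post-dose in 22Rv1 cells, with DMSO as baseline and signal loss taken as reduced viability. Compounds ran in duplicate from 100 uM final.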
# [4] = ACEA_AR_antagonist_AUC_viability: ACEA Biosciences xCELLigence Real-Time Cell Analysis on Androgen Receptor Antagonism for Viability (AID 2283776);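 further: 22Rv1 human prostate cancer cells growing on impedance electrode plates; area under impedance growth curve at 80 h after dosing as viability; hits lower the growth signal relative to DMSO meaning cytotoxicity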
# Summary of the method: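 Viability endpoint from label-free cell-index monitoring: 22Rv1 cultures treated with an eight-point 1:4 dilution series starting at 100 uM final, AUC at 80 h fitted against DMSO.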
# [5] = test system: frog Estrogen Receptor (ESR1), gene 398734; assay: ATG_frER1_XSP1: Attagene TRANS-FACTORIAL Multi-Species (XSP1) HepG2 Assay for frog Estrogen Receptor (ESR1) (AID 2283777)
# Summary of the method: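 Human hepatoma HepG2 cells carried transiently transfected multiplexed Gal4-driven reporters and were exposed to test chemicals for 24 hours. Transcripts were quantified by fluorescent RT-PCR with capillary electrophoresis, referenced to DMSO.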
# [6] = target: chicken Estrogen Receptor (ESR1), ESR1 (gene 396099) (UniProt P06212); assay: ATG_chERa_XSP1: Attagene TRANS-FACTORIAL Multi-Species (XSP1) HepG2 Assay for chicken Estrogen Receptor (ESR1) (AID 2283779)
# Chain of chicken Estrogen Receptor (ESR1), ESR1 (gene 396099) (P06212 whole entry, looked up, the tested form may be a part): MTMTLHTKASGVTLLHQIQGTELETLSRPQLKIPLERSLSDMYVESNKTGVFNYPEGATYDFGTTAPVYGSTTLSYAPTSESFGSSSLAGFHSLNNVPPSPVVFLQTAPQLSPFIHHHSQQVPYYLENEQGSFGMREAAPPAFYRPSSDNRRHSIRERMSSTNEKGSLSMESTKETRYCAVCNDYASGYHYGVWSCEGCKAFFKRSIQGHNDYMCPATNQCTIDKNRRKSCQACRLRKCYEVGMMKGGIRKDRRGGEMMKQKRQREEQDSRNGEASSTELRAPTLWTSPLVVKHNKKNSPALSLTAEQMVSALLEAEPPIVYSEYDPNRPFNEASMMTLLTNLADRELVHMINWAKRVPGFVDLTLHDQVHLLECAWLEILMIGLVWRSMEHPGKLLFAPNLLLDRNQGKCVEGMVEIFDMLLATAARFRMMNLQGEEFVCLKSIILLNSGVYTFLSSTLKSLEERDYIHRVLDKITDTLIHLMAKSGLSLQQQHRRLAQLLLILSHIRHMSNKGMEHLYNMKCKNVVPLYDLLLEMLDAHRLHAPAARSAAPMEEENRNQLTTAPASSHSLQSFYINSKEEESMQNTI
# Summary of the method: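 Human liver HepG2, transient MRTU transfection (NR-Gal4 chimeras, GAL4-UAS reporters); 24 h compound exposure; 3 nM 6-alpha-fluorotestosterone in medium. Total RNA → RT-PCR → 6-FAM primer extension → HpaI → CE. Positive direction vs DMSO baseline.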
# [7] = test system: turtle Estrogen Receptor (ESR1), gene 101933533; assay: ATG_trERa_XSP1: Attagene TRANS-FACTORIAL Multi-Species (XSP1) HepG2 Assay for turtle Estrogen Receptor (ESR1) (AID 2283781)
# Summary of the method: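 Activity was taken as gain of reporter transcript over DMSO controls. HepG2 cells carrying GAL4-UAS-driven reporters were exposed for 24 h before RNA was extracted and reporter sequences were measured by fluorescence after capillary separation.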
# [8] = ACEA_ER_AUC_viability: ACEA Biosciences xCELLigence Real-Time Cell Analysis on Estrogen Receptor Agonism for Viability (AID 2283782);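 further: continuous compound exposure with impedance area under curve over 80 h; hit means loss of impedance signal meaning reduced cell growth or viability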
# Summary of the method: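 T-47D; phenol red-free RPMI1640 + 10% CS-FBS; 8 conc., 1:4 serial, max 100 uM final, ≤0.5% DMSO; n = 2; continuous exposure; impedance monitored to 80 h post-dose; AUC vs DMSO.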
# [9] = test system: zebrafish Estrogen Receptor (ESR2A), gene 317734; assay: ATG_zfER2a_XSP1: Attagene TRANS-FACTORIAL Multi-Species (XSP1) HepG2 Assay for zebrafish Estrogen Receptor (ESR2A) (AID 2283778)
# Summary of the method: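 Cells were transfected, dosed for 24 h, then total RNA was isolated. After oligo(dT) reverse transcription, reporter sequences were amplified, FAM-labelled by primer extension, digested with HpaI and sized by capillary electrophoresis; DMSO served as baseline.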
# [10] = target: AR (gene 367) (UniProt P10275); assay: ACEA_AR_agonist_80hr: ACEA Biosciences xCELLigence Real-Time Cell Analysis on Androgen Receptor Agonism for Proliferation (AID 2283783);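 further: hits increase impedance growth signal above DMSO baseline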
# Chain of AR (gene 367) (P10275 whole entry, looked up): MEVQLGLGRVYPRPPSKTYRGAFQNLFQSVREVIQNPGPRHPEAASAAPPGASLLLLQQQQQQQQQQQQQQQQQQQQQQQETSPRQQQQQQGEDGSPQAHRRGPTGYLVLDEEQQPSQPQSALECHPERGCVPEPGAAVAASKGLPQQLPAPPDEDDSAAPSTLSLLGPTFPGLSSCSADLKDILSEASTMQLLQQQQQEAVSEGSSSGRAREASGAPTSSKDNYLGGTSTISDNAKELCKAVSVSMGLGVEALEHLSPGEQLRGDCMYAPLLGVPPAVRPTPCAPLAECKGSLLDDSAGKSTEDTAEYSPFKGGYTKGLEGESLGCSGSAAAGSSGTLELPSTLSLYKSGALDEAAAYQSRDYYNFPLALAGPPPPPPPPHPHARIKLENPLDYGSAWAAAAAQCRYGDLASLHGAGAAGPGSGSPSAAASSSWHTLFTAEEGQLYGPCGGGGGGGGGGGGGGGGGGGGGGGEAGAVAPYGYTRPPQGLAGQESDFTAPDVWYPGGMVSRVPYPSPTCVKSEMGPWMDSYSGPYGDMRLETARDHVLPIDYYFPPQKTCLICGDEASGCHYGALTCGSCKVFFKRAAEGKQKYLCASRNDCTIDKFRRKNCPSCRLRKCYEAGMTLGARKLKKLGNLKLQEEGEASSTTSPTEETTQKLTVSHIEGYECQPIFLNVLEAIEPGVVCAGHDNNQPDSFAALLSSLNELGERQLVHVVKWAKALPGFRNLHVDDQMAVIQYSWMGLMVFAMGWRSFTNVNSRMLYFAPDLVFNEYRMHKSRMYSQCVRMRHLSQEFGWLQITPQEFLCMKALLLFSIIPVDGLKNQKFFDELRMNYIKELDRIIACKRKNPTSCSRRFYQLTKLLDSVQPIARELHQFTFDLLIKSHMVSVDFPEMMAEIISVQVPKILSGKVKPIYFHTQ
# Summary of the method: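 Androgen-driven proliferation in 22Rv1 cells is tracked as electrical impedance, taken 80 h after continuous exposure to compound (eight concentrations, 1:4 steps, maximum 100 uM final). Activity is fitted in the positive direction with DMSO as baseline.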
smiles,measurement,setting,value
CCCCC(CC)COC(=O)c1ccccc1C(=O)OCC(CC)CCCC (stereo not drawn),AC50,[1],16.1 µM (active)
same,outcome,[2],inactive
same,AC50,[3],50 µM (active)
same,AC50,[4],61.8 µM (active)
same,outcome,[5],inactive
same,outcome,[6],inactive
same,outcome,[7],inactive
same,outcome,[8],inactive
CCOc1cc(Oc2ccc(C(F)(F)F)cc2Cl)ccc1[N+](=O)[O-],AC50,[3],22.8 µM (active)
same,AC50,[4],12.9 µM (active)
COc1ccc(C(c2ccc(OC)cc2)C(Cl)(Cl)Cl)cc1,AC50,[1],1.08 µM (active)
same,AC50,[2],1.09 µM (active)
same,AC50,[3],80.8 µM (active)
same,AC50,[4],76.7 µM (active)
same,AC50,[5],0.368 µM (active)
same,outcome,[9],inactive
same,AC50,[6],1.97 µM (active)
same,AC50,[7],1.32 µM (active)
same,AC50,[8],88.6 µM (active)
CC(C)Oc1cc(-n2nc(C(C)(C)C)oc2=O)c(Cl)cc1Cl,AC50,[1],29.6 µM (active)
same,AC50,[2],33.5 µM (active)
same,AC50,[3],50 µM (active)
same,AC50,[4],50 µM (active)
same,AC50,[5],7.92 µM (active)
same,outcome,[9],inactive
same,AC50,[6],27.2 µM (active)
same,AC50,[7],20.8 µM (active)
same,AC50,[8],81.9 µM (active)
OC(c1ccc(Cl)cc1)(c1cncnc1)c1ccccc1Cl (stereo not drawn),AC50,[1],8.4 µM (active)
same,AC50,[2],4.32 µM (active)
same,AC50,[3],72 µM (active)
same,AC50,[4],67.8 µM (active)
same,AC50,[9],4.49 µM (active)
same,AC50,[6],2.36 µM (active)
same,AC50,[7],2.12 µM (active)
same,outcome,[8],inactive
COP(=S)(OC)Oc1nc(Cl)c(Cl)cc1Cl,AC50,[1],46.6 µM (active)
same,AC50,[2],61.6 µM (active)
same,outcome,[3],inactive
same,AC50,[5],31 µM (active)
same,AC50,[6],27.8 µM (active)
same,AC50,[7],27.9 µM (active)
same,AC50,[8],79 µM (active)
Oc1ccccc1-c1ccccc1,AC50,[3],50 µM (active)
same,outcome,[3],inactive
same,AC50,[4],48.6 µM (active)
same,AC50,[8],78 µM (active)
COC(=O)N(OC)c1ccccc1COc1ccn(-c2ccc(Cl)cc2)n1,outcome,[1],inactive
same,outcome,[2],inactive
same,AC50,[3],25.9 µM (active)
same,AC50,[4],26.8 µM (active)
same,outcome,[5],inactive
same,outcome,[9],inactive
same,outcome,[7],inactive
same,AC50,[8],92.3 µM (active)
CC(C)(C)c1ccc(CSc2cnn(C(C)(C)C)c(=O)c2Cl)cc1,outcome,[1],inactive
same,outcome,[2],inactive
same,AC50,[3],16 µM (active)
same,AC50,[4],26.9 µM (active)
same,outcome,[5],inactive
same,outcome,[9],inactive
same,outcome,[6],inactive
same,outcome,[7],inactive
COC(=O)C=C(C)OP(=O)(OC)OC,AC50,[3],29.8 µM (active)
same,AC50,[4],19 µM (active)
Cc1c(F)c(F)c(COC(=O)C2C(/C=C(\Cl)C(F)(F)F)C2(C)C)c(F)c1F (stereo not drawn),outcome,[3],inactive
same,AC50,[4],30.6 µM (active)
N#CC(CCc1ccc(Cl)cc1)(Cn1cncn1)c1ccccc1 (stereo not drawn),AC50,[3],50 µM (active)
same,AC50,[4],25.7 µM (active)
CCCCNC(=O)OCC#CI,outcome,[1],inactive
same,AC50,[3],11.6 µM (active)
same,AC50,[4],13.9 µM (active)
same,outcome,[9],inactive
same,AC50,[8],5.58 µM (active)
CCOC(=O)CC(SP(=S)(OC)OC)C(=O)OCC (stereo not drawn),AC50,[3],92.5 µM (active)
same,AC50,[4],85.1 µM (active)
C#CCOS(=O)OC1CCCCC1Oc1ccc(C(C)(C)C)cc1 (stereo not drawn),AC50,[1],80.1 µM (active)
same,AC50,[2],25.8 µM (active)
same,AC50,[3],44.7 µM (active)
same,AC50,[4],21.7 µM (active)
same,outcome,[5],inactive
same,AC50,[6],26.8 µM (active)
same,AC50,[7],44.3 µM (active)
same,AC50,[8],87.4 µM (active)
CO/C=C(/C(=O)OC)c1ccccc1Oc1cc(Oc2ccccc2C#N)ncn1,outcome,[2],inactive
same,AC50,[3],46.7 µM (active)
same,AC50,[4],45.3 µM (active)
same,outcome,[6],inactive
same,outcome,[7],inactive
same,outcome,[10],inactive
CCOP(=S)(OCC)SCn1c(=O)oc2cc(Cl)ccc21,AC50,[1],24.5 µM (active)
same,AC50,[3],91.5 µM (active)
same,AC50,[4],76.9 µM (active)
CCCCOC(=O)c1ccccc1C(=O)OCCCC,AC50,[1],24.6 µM (active)
same,AC50,[3],77.2 µM (active)
same,AC50,[4],66.1 µM (active)
same,outcome,[5],inactive
same,AC50,[6],26.7 µM (active)
same,outcome,[7],inactive
same,AC50,[8],78.3 µM (active)
same,outcome,[8],inactive
COP(N)(=O)SC (stereo not drawn),outcome,[3],inactive
same,outcome,[4],inactive
CCCC1COC(Cn2cncn2)(c2ccc(Cl)cc2Cl)O1 (stereo not drawn),AC50,[1],27.6 µM (active)
same,AC50,[2],27 µM (active)
same,outcome,[3],inactive
same,AC50,[4],74.8 µM (active)
same,outcome,[5],inactive
same,outcome,[9],inactive
same,outcome,[6],inactive
same,outcome,[7],inactive
same,AC50,[8],92.1 µM (active)
same,outcome,[10],inactive
COC(=O)C(C)Oc1ccc(Oc2ccc(Cl)cc2Cl)cc1 (stereo not drawn),AC50,[3],50 µM (active)
same,AC50,[4],50 µM (active)
CCCN(CCC)c1c([N+](=O)[O-])cc(S(N)(=O)=O)cc1[N+](=O)[O-],AC50,[1],14.2 µM (active)
same,AC50,[2],11.2 µM (active)
same,AC50,[5],12.7 µM (active)
same,AC50,[9],33.4 µM (active)
same,AC50,[6],16.2 µM (active)
same,AC50,[7],33.4 µM (active)
same,AC50,[8],24 µM (active) and 82.5 µM (active) and 21.4 µM (active)
same,outcome,[8],inactive
CON(C)C(=O)Nc1ccc(Cl)c(Cl)c1,AC50,[1],35.9 µM (active)
same,AC50,[2],29.1 µM (active)
same,outcome,[3],inactive
same,AC50,[4],15.8 µM (active)
same,outcome,[4],inactive
same,AC50,[5],10.4 µM (active)
same,outcome,[9],inactive
same,AC50,[6],27.3 µM (active)
same,AC50,[7],26.7 µM (active)
same,outcome,[8],inactive
